Source: PubChem BioAssay (NCATS)
Inconclusive results are not listed. Where a call stands in place of a potency, no number is given. Unmarked numbers belong to inactive results. Activity calls are given as the source filed them. The call rests on the fitted dose curve; in most records, active means well fitted inhibition curve with a large enough effect; inconclusive means small, poorly fitted or top-dose-only effect; inactive means flat fitted curve, though single readings scatter.

Tests used:
[1] = qHTS profiling for inhibitors of Plasmodium falciparum proliferation (AID 504749); further: nearly all actives have a fitted effect of over 60% in size; conditions: P. falciparum in erythrocytes, SYBR Green DNA, 72 h
In short: (§1)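 SYBR Green fluorescence (ex 485 nm, em 535 nm) reports parasite DNA after 72 h compound exposure of infected red cells at 0.3% parasitemia, 2.5% hematocrit; signal normalized to 0.29 uM artemisinin and vehicle wells.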

3D7 = assay: as above; conditions: P. falciparum in erythrocytes, SYBR Green DNA, 72 h; series mostly up to 28.7 µM
In short: as §1

7G8 = assay: as above; conditions: P. falciparum in erythrocytes, SYBR Green DNA, 72 h; series mostly up to 28.7 µM
In short: as §1

AA1029 = assay: as above; conditions: P. falciparum in erythrocytes, SYBR Green DNA, 72 h; series mostly up to 28.7 µM
In short: as §1

AS120 = assay: as above; conditions: P. falciparum in erythrocytes, SYBR Green DNA, 72 h; series mostly up to 28.7 µM
In short: as §1

ATS189 = assay: as above; conditions: P. falciparum in erythrocytes, SYBR Green DNA, 72 h; series mostly up to 28.7 µM
In short: as §1

ATS95 = assay: as above; conditions: P. falciparum in erythrocytes, SYBR Green DNA, 72 h; series mostly up to 28.7 µM
In short: as §1

C2A = assay: as above; conditions: P. falciparum in erythrocytes, SYBR Green DNA, 72 h; series mostly up to 28.7 µM
In short: as §1

CP185 = assay: as above; conditions: P. falciparum in erythrocytes, SYBR Green DNA, 72 h; series mostly up to 28.7 µM
In short: as §1

CP191 = assay: as above; conditions: P. falciparum in erythrocytes, SYBR Green DNA, 72 h; series mostly up to 28.7 µM
In short: as §1

CP192 = assay: as above; conditions: P. falciparum in erythrocytes, SYBR Green DNA, 72 h; series mostly up to 28.7 µM
In short: as §1

CP194 = assay: as above; conditions: P. falciparum in erythrocytes, SYBR Green DNA, 72 h; series mostly up to 28.7 µM
In short: as §1

CP201 = assay: as above; conditions: P. falciparum in erythrocytes, SYBR Green DNA, 72 h; series mostly up to 28.7 µM
In short: as §1

CP203 = assay: as above; conditions: P. falciparum in erythrocytes, SYBR Green DNA, 72 h; series mostly up to 28.7 µM
In short: as §1

CP211 = assay: as above; conditions: P. falciparum in erythrocytes, SYBR Green DNA, 72 h; series mostly up to 28.7 µM
In short: as §1

CP215 = assay: as above; conditions: P. falciparum in erythrocytes, SYBR Green DNA, 72 h; series mostly up to 28.7 µM
In short: as §1

CP217 = assay: as above; conditions: P. falciparum in erythrocytes, SYBR Green DNA, 72 h; series mostly up to 28.7 µM
In short: as §1

CP237 = assay: as above; conditions: P. falciparum in erythrocytes, SYBR Green DNA, 72 h; series mostly up to 28.7 µM
In short: as §1

CP238 = assay: as above; conditions: P. falciparum in erythrocytes, SYBR Green DNA, 72 h; series mostly up to 28.7 µM
In short: as §1

[2] = at 28.7 µM (top of the series), parasite line A
[3] = at 28.7 µM (top of the series), parasite line B
Potency means the concentration at half of the fitted maximal effect.

## c1ccc2[nH]ccc2c1
[1]; [2]
  activity, negative = inhibition: 15.1%
[1]; [3]
  activity, negative = inhibition: 19.4%
3D7
  Potency: inactive
7G8
  Potency: inactive
AA1029
  Potency: inactive
AS120
  Potency: inactive
ATS189
  Potency: inactive
ATS95
  Potency: inactive
C2A
  Potency: inactive
CP185
  Potency: inactive
CP191
  outcome: inactive
CP192
  outcome: inactive
CP194
  outcome: inactive
CP201
  outcome: inactive
CP203
  Potency: inactive
CP211
  outcome: inactive
CP215
  Potency: inactive
CP217
  outcome: inactive
CP237
  Potency: inactive
CP238
  Potency: inactive

## NNc1nnc(NN)c2ccccc12
[1]; [2]
  activity, negative = inhibition: 11.4%
[1]; [3]
  activity, negative = inhibition: 18.1%
3D7
  Potency: inactive
7G8
  Potency: inactive
AA1029
  Potency: inactive
AS120
  Potency: inactive
ATS189
  Potency: inactive
ATS95
  Potency: inactive
C2A
  Potency: inactive
CP185
  Potency: inactive
CP191
  outcome: inactive
CP192
  outcome: inactive
CP194
  outcome: inactive
CP203
  Potency: inactive
CP211
  outcome: inactive
CP217
  outcome: inactive
CP237
  Potency: inactive
CP238
  Potency: inactive

## NC(=O)c1ccc([N+](=O)[O-])cc1Cl
[1]; [2]
  activity, negative = inhibition: -8.53%
[1]; [3]
  activity, negative = inhibition: 6.47%
3D7
  Potency: inactive
7G8
  Potency: 8.91 µM (active)
AA1029
  Potency: inactive
AS120
  Potency: inactive
ATS95
  Potency: inactive
C2A
  Potency: inactive
CP185
  Potency: inactive
CP192
  outcome: inactive
CP194
  outcome: inactive
CP201
  outcome: inactive
CP203
  Potency: inactive
CP211
  outcome: inactive
CP215
  Potency: inactive
CP217
  outcome: inactive
CP237
  Potency: inactive
CP238
  Potency: inactive

## O=C(NCCCN1CCOCC1)c1ccc(Cl)cc1
[1]; [2]
  activity, negative = inhibition: 6.41%
[1]; [3]
  activity, negative = inhibition: 5.99%
3D7
  Potency: inactive
7G8
  Potency: inactive
AA1029
  Potency: inactive
AS120
  Potency: inactive
ATS189
  Potency: inactive
ATS95
  Potency: inactive
C2A
  Potency: inactive
CP185
  Potency: inactive
CP191
  outcome: inactive
CP192
  outcome: inactive
CP194
  outcome: inactive
CP201
  outcome: inactive
CP203
  Potency: inactive
CP211
  outcome: inactive
CP215
  Potency: inactive
CP217
  outcome: inactive
CP237
  Potency: inactive
CP238
  Potency: inactive

## CC(=O)Nc1ccccc1
[1]; [2]
  activity, negative = inhibition: 1.91%
[1]; [3]
  activity, negative = inhibition: -0.613%
3D7
  Potency: inactive
7G8
  Potency: inactive
AA1029
  Potency: inactive
AS120
  Potency: inactive
ATS189
  Potency: inactive
C2A
  Potency: inactive
CP185
  Potency: inactive
CP191
  outcome: inactive
CP192
  outcome: inactive
CP194
  outcome: inactive
CP201
  outcome: inactive
CP203
  Potency: inactive
CP211
  outcome: inactive
CP215
  Potency: inactive
CP217
  outcome: inactive
CP237
  Potency: inactive
CP238
  Potency: inactive

## CCS(=O)(=O)CCn1c([N+](=O)[O-])cnc1C
[1]; at 12.8 µM (top of the series), parasite line A
  activity, negative = inhibition: -2.71%
[1]; at 12.8 µM (top of the series), parasite line B
  activity, negative = inhibition: -11.1%
3D7
  Potency: inactive
7G8
  Potency: inactive
AA1029
  Potency: inactive
AS120
  Potency: inactive
ATS189
  Potency: inactive
ATS95
  Potency: inactive
C2A
  Potency: inactive
CP185
  Potency: inactive
CP191
  outcome: inactive
CP192
  outcome: inactive
CP194
  outcome: inactive
CP201
  outcome: inactive
CP203
  Potency: inactive
CP211
  outcome: inactive
CP215
  Potency: inactive
CP217
  outcome: inactive
CP237
  Potency: inactive
CP238
  Potency: inactive

## O=C(O)c1ccc[n+]([O-])c1
[1]; [2]
  activity, negative = inhibition: -4.83%
[1]; [3]
  activity, negative = inhibition: 10.2%
3D7
  Potency: inactive
7G8
  Potency: inactive
AA1029
  Potency: inactive
AS120
  Potency: inactive
ATS189
  Potency: inactive
ATS95
  Potency: inactive
C2A
  Potency: inactive
CP185
  Potency: inactive
CP191
  outcome: inactive
CP192
  outcome: inactive
CP194
  outcome: inactive
CP201
  outcome: inactive
CP203
  Potency: inactive
CP211
  outcome: inactive
CP215
  Potency: inactive
CP217
  outcome: inactive
CP237
  Potency: inactive
CP238
  Potency: inactive

## COC(=O)c1ccccc1C(=O)c1ccc(OCCN2CCCCC2)cc1
[1]; [2]
  activity, negative = inhibition: 9.58%
[1]; [3]
  activity, negative = inhibition: 5.94%
3D7
  Potency: inactive
7G8
  Potency: inactive
AA1029
  Potency: inactive
AS120
  Potency: inactive
ATS189
  Potency: inactive
ATS95
  Potency: inactive
C2A
  Potency: inactive
CP185
  Potency: inactive
CP191
  outcome: inactive
CP192
  outcome: inactive
CP194
  outcome: inactive
CP201
  outcome: inactive
CP203
  Potency: inactive
CP211
  outcome: inactive
CP215
  Potency: inactive
CP217
  outcome: inactive
CP238
  Potency: inactive

## CC(C)CCCC(C)CCCC(C)CCCCC(C)CCCC(C)CCCC(C)C (stereo not given)
[1]; [2]
  activity, negative = inhibition: -0.284%
[1]; [3]
  activity, negative = inhibition: 17.5%
3D7
  Potency: inactive
7G8
  Potency: inactive
AA1029
  Potency: inactive
AS120
  Potency: inactive
ATS189
  Potency: inactive
C2A
  Potency: inactive
CP185
  Potency: inactive
CP191
  outcome: inactive
CP192
  outcome: inactive
CP194
  outcome: inactive
CP201
  outcome: inactive
CP203
  Potency: inactive
CP211
  outcome: inactive
CP215
  Potency: inactive
CP217
  outcome: inactive
CP237
  Potency: inactive
CP238
  Potency: inactive

## C[C@@H]1O[C@@H](OC[C@H]2O[C@@H](Oc3c(-c4ccc(O)c(O)c4)oc4cc(O)cc(O)c4c3=O)[C@H](O)[C@@H](O)[C@@H]2O)[C@H](O)[C@H](O)[C@H]1O
[1]; [2]
  activity, negative = inhibition: 3.3%
[1]; [3]
  activity, negative = inhibition: 8.33%
3D7
  Potency: inactive
7G8
  Potency: inactive
AA1029
  Potency: inactive
AS120
  Potency: inactive
ATS189
  Potency: inactive
ATS95
  Potency: inactive
C2A
  Potency: inactive
CP185
  Potency: inactive
CP191
  outcome: inactive
CP192
  outcome: inactive
CP194
  outcome: inactive
CP201
  outcome: inactive
CP203
  Potency: inactive
CP211
  outcome: inactive
CP215
  Potency: inactive
CP217
  outcome: inactive
CP237
  Potency: inactive
CP238
  Potency: inactive

## Nc1ccc(C(=O)Oc2ccccc2)c(O)c1
[1]; [2]
  activity, negative = inhibition: -10.9%
[1]; [3]
  activity, negative = inhibition: 5.45%
3D7
  Potency: inactive
7G8
  Potency: inactive
AA1029
  Potency: inactive
AS120
  Potency: inactive
ATS189
  Potency: inactive
ATS95
  Potency: inactive
C2A
  Potency: inactive
CP185
  Potency: inactive
CP191
  outcome: inactive
CP192
  outcome: inactive
CP194
  outcome: inactive
CP201
  outcome: inactive
CP203
  Potency: inactive
CP211
  outcome: inactive
CP217
  outcome: inactive
CP237
  Potency: inactive
CP238
  Potency: inactive

## Cc1c(N(C)C)c(=O)n(-c2ccccc2)n1C
[1]; [2]
  activity, negative = inhibition: 13.7%
[1]; [3]
  activity, negative = inhibition: 18.1%
3D7
  Potency: inactive
7G8
  Potency: inactive
AA1029
  Potency: inactive
AS120
  Potency: inactive
ATS189
  Potency: inactive
ATS95
  Potency: inactive
C2A
  Potency: inactive
CP185
  Potency: inactive
CP191
  outcome: inactive
CP192
  outcome: inactive
CP194
  outcome: inactive
CP201
  outcome: inactive
CP203
  Potency: inactive
CP211
  outcome: inactive
CP215
  Potency: inactive
CP217
  outcome: inactive
CP237
  Potency: inactive
CP238
  Potency: inactive

## CCCNC(C)(C)COC(=O)c1ccccc1
[1]; [2]
  activity, negative = inhibition: -2.07%
[1]; [3]
  activity, negative = inhibition: 9.96%
3D7
  Potency: inactive
7G8
  Potency: inactive
AA1029
  Potency: inactive
AS120
  Potency: inactive
ATS189
  Potency: inactive
ATS95
  Potency: inactive
C2A
  Potency: inactive
CP185
  Potency: inactive
CP191
  outcome: inactive
CP192
  outcome: inactive
CP194
  outcome: inactive
CP201
  outcome: inactive
CP211
  outcome: inactive
CP215
  Potency: inactive
CP217
  outcome: inactive
CP238
  Potency: inactive
